Screening data: PubChem BioAssay, several laboratories
VLA-4 inh: inhibition in a human VLA-4 binding assay. P13612. VLA-4 expressing cells, ligand binding flow cytometry. inhibition, % (about 7 µM as worked out from the volumes in the protocol). hit rate 0.2% among 330,000; in the data active means inhibition above about 50%
Efflux pump mplx: inhibitors of Candida antifungal efflux pumps expressed in yeast; S. cerevisiae Candida pump triplex, Nile Red efflux; inhibition, % at 10 µM; hit rate 0.44% among 330,000;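 active means plate passing quality check with inhibition over a set limit, or well fluorescence over plate mean plus 4 SD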;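 further: Nile Red retained in pooled yeast measured as flow cytometry median fluorescence; 0% = buffer negative control and 100% = Enniatin B positive control; higher means more Nile Red kept so more efflux inhibition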
ALR inh: inhibitors of human sulfhydryl oxidase ALR. purified ALR, DTT oxidation, H2O2 HRP-luminol luminescence. inhibition, % (test concentration not listed). hit rate 3.8% among 290,000;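 active means mean replicate inhibition above about 79%, with every replicate also reaching it, limit read from the data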
Target sequence (P55789 whole entry, looked up): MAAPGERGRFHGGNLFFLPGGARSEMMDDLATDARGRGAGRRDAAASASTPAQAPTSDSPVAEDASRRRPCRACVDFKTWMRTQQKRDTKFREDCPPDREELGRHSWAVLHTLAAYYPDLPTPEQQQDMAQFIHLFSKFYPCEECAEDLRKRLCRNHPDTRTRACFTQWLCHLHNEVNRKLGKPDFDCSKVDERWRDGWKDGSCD
Bfl-1 A1 inh: inhibitors of the anti-apoptotic protein A1, read as caspase activation; AID 2462; MEF A1-2A-BIM cells, Caspase-Glo 3/7 luminescence, 3 h; percent of clofoctol response, vehicle zero; caspase activation, % (no concentration beside the values); hit rate 0.066% among 330,000;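 active means over half of replicate activation scores above 10%, or exactly half above 10 with the replicate mean above 10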
Mot1-301 SUMO: SUMOylation pathway inhibition by Mot1-301 growth rescue. hit rate 1% among 320,000. S. cerevisiae Mot1-301 growth rescue, ATP luminescence, 38.5C; percent above DMSO median, 100 means doubled. AID 2716. growth rescue, % at 18.8 µM;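 active means every valid replicate shows activation above 250% relative to neutral control wells; inactive means the rest, any valid replicate at or below 250%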;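 further: OY570 slx delta 5 strain wells were the positive control but not used for scaling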
AHR act: activates the human aryl hydrocarbon receptor; P35869; AHR-responsive luciferase reporter cells, luminescence; activation, % at 5 µM; hit rate 2.5% among 320,000; AID 2796; in the data active means activation above about 47%;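 further: 0% = vehicle wells and 100% = reference agonist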
Mot1 SUMO dose: yeast SUMO pathway inhibition in dose response; shares compounds with Mot1-301 SUMO; S. cerevisiae Mot1-301 galactose growth, ATP luminescence, 24 h; -100 = growth of slx-deleted rescue strain; growth activity, percent, % at 42 µM; 2,300 tested, under 10 active; AID 493004;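 active means Signal drops as the depositor expects, and the fitted half-maximal dose is no more than ten times the top valid tested dose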;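 further: more negative values mean stronger growth rescue toward the control strain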
An asterisk follows results filed as active; ? = inconclusive; . = not tested or not shown; + = active, no number. This is a sample that favours compounds with a hit; in the whole collection about 7.2% have one here.

SMILES | VLA-4 inh | Efflux pump mplx | ALR inh | Bfl-1 A1 inh | Mot1-301 SUMO | AHR act | Mot1 SUMO dose
CC(C)C(CCN1C(=O)CCC1=O)C1CCOC(C)(C)C1 (centres undefined) | 18.6 | 0.0 | -21.9 | 0.1 | -5.9 | 3.3 | .
COc1ccc(OCC(=O)Nc2ccc(C)cc2)cc1 | -17.0 | 0.0 | -14.4 | . | 859.1* | -1.9 | -0.2
CC(C)CC(=O)Nc1cccc(-c2cn3ccsc3n2)c1 | -23.1 | -0.2 | -6.9 | 0.7 | 4.6 | 12.9 | .
CCCCn1c(SCC(N)=O)nc2ccc(N3CCOCC3)cc2c1=O | -6.2 | 0.0 | 13.2 | -1.2 | -8.7 | 26.9 | .
O=C(CSc1ncccn1)c1ccccc1Br | 9.1 | 0.0 | ? | -0.3 | 435.6* | 6.3 | -1.3
COc1ccc(C(C)=O)cc1CN(c1ccccc1OC)S(=O)(=O)c1cccs1 | 5.7 | 0.1 | -0.7 | 0.4 | 369.9* | 1.3 | 0.1
CCCC1Cc2c(sc3ncnc(N)c23)CO1 (centres undefined) | 13.1 | -0.1 | 3.1 | 0.1 | 420.0* | 29.7 | -0.9
CO[C@@]1(NC(=O)CSCC#N)C(=O)N2C(C(=O)O)=C(CSc3nnnn3C)CS[C@@H]21 | 7.7 | -0.1 | 4.0 | 1.8 | -9.0 | -0.3 | .
CN(Cc1ccc(C(C)(C)C)cc1)C(=O)c1ccc2c(=O)n3c(nc2c1)CCC3 | 12.7 | -0.1 | 3.4 | 0.0 | 399.2* | -1.4 | -0.3
CN(c1ccc(C(=O)NCCSCc2ccco2)cc1)S(C)(=O)=O | 4.2 | 0.3 | -11.6 | 0.3 | 82.3 | 10.5 | .
CCOC(=O)C1(Cc2cccc(Cl)c2)CCCN(C(=O)CCOC)C1 (centres undefined) | 2.7 | 0.2 | -2.4 | -0.5 | 389.4* | 2.6 | -0.1
O=C(NCc1cccnc1)C1CCN(S(=O)(=O)c2cccnc2)CC1 | 7.7 | 0.2 | -0.4 | 0.1 | + | 5.8 | -0.7
O=C(OCC#CCSc1nnc(-c2ccccc2)o1)c1cc2ccccc2o1 | -5.8 | -0.1 | -0.1 | -1.6 | 581.7* | 0.0 | 0.2
CCOC(=O)N1CCN(C(=O)c2cc3cc(Cl)ccc3[nH]2)CC1 | -8.6 | 0.2 | -26.5 | 1.1 | 10.5 | . | .
Cc1cc(C)c(C#N)c(SCc2ccc(F)cc2)n1 | 2.4 | -0.1 | -2.6 | 0.1 | 14.3 | 7.8 | .
COc1ccc(OC)c(Nc2nc(-c3sc(C)nc3C)cs2)c1 | 17.7 | 0.2 | -2.9 | 0.3 | 1.2 | 33.8 | .
CCc1ccc(N(CC(=O)NCc2ccc3c(c2)OCO3)C(=O)c2csnn2)cc1 | 9.4 | -0.3 | -4.6 | -0.5 | -8.0 | 1.7 | .
CC(C)C[C@@H](CO)N1CCN(Cc2cccnc2)CCC1=O | 25.2 | -0.1 | 1.2 | -0.6 | 620.6* | -0.5 | -0.4
CCN1C(=S)N[C@@H](CCc2ccccc2)C(C(=O)OC)=C1C | 0.7 | -0.3 | -2.9 | 1.2 | + | 53.0* | 0.2
CS(=O)(=O)Nc1cccc(C2=NN(C(=O)c3ccco3)C(c3cccs3)C2)c1 (centres undefined) | 11.0 | 0.0 | 2.7 | -0.1 | -9.1 | -5.3 | .
C/C=C/C(=O)N1c2ccc(C)cc2C(C)=CC1(C)C | 0.0 | -0.2 | . | 1.3 | 962.0* | -0.4 | 0.5
CCN1CCN(C(=O)c2ccc3nc(-c4ccccc4)c(-c4ccccc4)nc3c2)CC1 | 9.5 | -0.1 | . | -0.7 | 474.1* | -6.5 | -0.2
CCOc1cc(NC(=O)c2cccs2)c(OCC)cc1NC(=O)CCC(=O)NCCN1CCOCC1 | -0.6 | -0.1 | -3.6 | 0.5 | 387.8* | 8.1 | 0.6
COc1ccc(CCNC(=O)c2coc3ccccc3c2=O)cc1OC | -2.2 | 0.0 | . | -0.3 | 8.8 | 8.3 | .
COc1ccc2c(=O)cc(-c3ccccc3F)oc2c1 | 9.6 | -0.1 | 2.4 | -0.8 | -31.6 | 43.1 | .
Cn1ncc(Cl)c1C(=O)N1CCN(c2ccc(F)cc2)CC1 | 8.5 | 0.2 | 26.0 | -0.3 | 8.9 | 0.9 | .
O=C(NC1=NCCS1)c1ccc(C(F)(F)F)cc1 | -5.5 | -0.1 | -3.8 | -2.1 | -10.7 | -1.4 | .
